Consider seven molecules from PubChem BioAssay (NCATS).

This assay in a line: qHTS drug screen for cell cycle checkpoint inhibitors in PARPi-resistant BRCA-mutant ovarian cancer cell lines. (AID 1963452). The note with it: PEO1/OlaR viability, CellTiter-Glo luminescence, 96 h, stronger effect = lower value. The text has this:
Women's Malignancies Branch, Center for Cancer Research (CCR),
National Cancer Institute (NCI), National Institutes of Health (NIH), Bethesda, MD
Poly (ADP-ribose) polymerase inhibitors (PARPis) have changed the treatment paradigm in breast cancer gene (BRCA) - mutant high-grade serous ovarian carcinoma (HGSC). However, most patients eventually develop resistance to PARPis, highlighting an unmet need for improved therapeutic strategies. Using high-throughput drug screens, we identified ataxia telangiectasia and rad3-related protein/checkpoint kinase 1 (CHK1) pathway inhibitors as cytotoxic and further validated the activity of the CHK1 inhibitor (CHK1i) prexasertib in PARPi-sensitive and -resistant BRCA-mutant HGSC cells and xenograft mouse models. CHK1i monotherapy induced DNA damage, apoptosis, and tumor size reduction. We then conducted a phase 2 study (NCT02203513) of prexasertib in patients with BRCA-mutant HGSC. The treatment was well tolerated but yielded an objective response rate of 6% (1 of 17; one partial response) in patients with previous PARPi treatment. […] BRCA reversion mutation in previously PARPi-treated BRCA-mutant patients was not associated with resistance to CHK1i.
Among others, 1082 oncology drugs, both approved and investigational, were prioritized based on their status in clinical trial development. […] Drugs with average Z-AUC values less than -1.0 in all three cell lines were classified as "hits" resulting in 151 oncology drug hits. The screen also confirmed cross-resistance between olaparib and other PARPis (rucaparib, niraparib, and talazoparib) in PARPi-resistant PEO1/OlaR and PEO4.
[1] G. L. Lin, K. M. Wilson, M. Ceribelli, B. Z. Stanton, P. J. Woo, S. Kreimer, E. Y. Qin, X. Zhang, J. Lennon, S. Nagaraja, P. J. Morris, M. Quezada, S. M. Gillespie, D. Y. Duveau, A. M. Michalowski, P. Shinn, R. Guha, M. Ferrer, C. Klumpp-Thomas, S. Michael, C. McKnight, P. Minhas, Z. Itkin, E. H. Raabe, L. Chen, R. Ghanem, A. C. Geraghty, L. Ni, K. I. Andreasson, N. A. Vitanza, K. E.Warren, C. J. Thomas, M. Monje, Therapeutic strategies for diffuse midline glioma from high-throughput combination drug screening. Sci. Transl. Med. 11, (2019).
[2] T. M. Yamamoto, A. McMellen, Z. L. Watson, J. Aguilera, R. Ferguson, E. Nurmemmedov, T. Thakar, G. L. Moldovan, H. Kim, D. M. Cittelly, A. M. Joglar, E. P. Brennecke, H. Wilson, K. Behbakht, M. J. Sikora, B. G. Bitler, Activation of Wnt signaling promotes olaparib resistant ovarian cancer. Mol. Carcinog. 58, 1770 - 1782 (2019).
PROTOCOL TABLE (as described by Inglese J, Shamu CE and Guy RK. 2007)
SEQUENCE No. (e.g., 1, 2, 3, etc.); […] (e.g., Cells, Incubation, Reagent, etc.); VALUE; DESCRIPTION.
1; Compounds; 20nL; 1536-well white tissue culture-treated plates.
2; Cells; 5 uL; PEO1, PEO4, and PEO1/OlaR cells at 600 cells per well.
3; Incubation; 96 hr; 37C, 95% humidity, 5% CO2.
4; Reagent; 3 uL; CellTiter-Glo (Promega).
5; Incubation; 15 min; room temperature.
6; Detection; Luminescence, PHERAstar (BMG Labtech) plate reader.
NOTES (numbers refer to Sequence numbers above)
1. MIPE 5.0 compounds were acoustically dispensed by Echo Acoustic Liquid Handler (Beckman Coulter Life Sciences). Each compound was plated at an 11-point concentration range with 1:3 dilution. Bortezomib, a proteasome inhibitor (final concentration, 20 uM), was used as a positive.
2. PEO1, PEO4, and PEO1/OlaR were trypsinized and dispensed in 5 uLof growth medium using a Multidrop Combi dispenser at a density of 600 cells per well to allow compounds to be present during the exponential growth phase.
3. Plates were incubated for 96 hours at standard incubator conditions and covered by a stainless steel gasketed lid to prevent evaporation.
4. Three microliters of CellTiter-Glo (Promega) were added to each well.
5. Plates were incubated at room temperature for 15 min with a stainless-steel lid in place.
6. Luminescence readings were taken using PHERAstar (BMG Labtech). […]
On the technique in general: Quantitative high-throughput screening tests each substance at several concentrations.

The mark [1] stands for this setting: measured here: PEO1 parental Z-AUC.

Molecules are shown by their SMILES. Activity calls are given as the source filed them. Calls follow the shape of the full dose curve.

For `C[C@@H]1O[C@@H](O[C@@H]2C=C3CC[C@@H]4[C@H](CC[C@]5(C)[C@@H](c6ccc(=O)oc6)CC[C@]45O)[C@@]3(C)CC2)[C@H](O)[C@H](O)[C@H]1O`, the Z-AUC is -2.1 (inactive). The Z-AUC under setting [1] is -2.52. In addition, the Z-AUC (measured here: PEO4 Z-AUC) is -2.14.
With `C#C[C@]1(O)C=C[C@H]2[C@@H]3CCC4=CC(=O)CC[C@@H]4[C@H]3CC[C@@]21CC`, the Z-AUC was 1.19 (inactive). Moreover, the Z-AUC under setting [1] is 1.82. Further, under “measured here: PEO4 Z-AUC”, the Z-AUC came out at 1.32.
On to `COc1ccc(C(=O)N2CCCC2=O)cc1`, for which the Z-AUC was -0.603 (inactive). Moreover, the Z-AUC under setting [1] worked out at 0.111. The Z-AUC (measured here: PEO4 Z-AUC) was -0.65.
On to `O=C(O)c1nn(Cc2ccc(Cl)cc2Cl)c2ccccc12`, for which the Z-AUC is 0.664 (inactive). The Z-AUC under setting [1] came to 0.662. Under “measured here: PEO4 Z-AUC”, the Z-AUC came to 0.605.
On the same counts, the results for `C[C@@H]1C[C@@H]([C@H](O)CC2CC(=O)NC(=O)C2)C(=O)[C@@H](C)C1` are 0.13 (inactive), -0.0615 and 0.0418.
With `C[C@@H]1CC[C@H]2[C@@H](C)C(=O)O[C@@H]3O[C@@]4(C)CC[C@@H]1[C@]32OO4`, the Z-AUC was 1.33 (inactive). In addition, the Z-AUC under setting [1] was determined as 0.931. Besides, under “measured here: PEO4 Z-AUC”, the Z-AUC turned out to be 1.15.
In the case of `C[C@]12CC[C@H](O)CC1=CC[C@@H]1[C@@H]2CC[C@]2(C)C(=O)CC[C@@H]12`, the Z-AUC is 1.09 (inactive). Under setting [1], the Z-AUC worked out at 0.516. Further, under “measured here: PEO4 Z-AUC”, the Z-AUC came to 0.608.
